According to PubChem BioAssay (NCATS):
Inconclusive results are not listed. A call without a number means that no potency is given here. Calls of active or inactive are those of the source. The call rests on the fitted dose curve; in most records, active means well fitted curve in the direction sought with a large enough effect; inconclusive means small, poorly fitted or top-dose-only effect, or another doubt; inactive means no such curve, though single readings can be large; an effect the other way counts as inactive or inconclusive.

Columns and labels:
[1] = molecular target: Tyrosine-protein kinase Yes (Homo sapiens) (UniProt P07947); assay: qHTS for small molecule inhibitors of Yes1 kinase: Primary Screen (AID 686947); details: Yes1 kinase biochemical qHTS inhibition; series mostly up to 76.9 µM; further: nearly all actives have a fitted effect of over 60% in size; further: potency means the concentration at half of the fitted maximal effect
Tyrosine-protein kinase Yes (Homo sapiens), sequence (P07947 whole entry, looked up): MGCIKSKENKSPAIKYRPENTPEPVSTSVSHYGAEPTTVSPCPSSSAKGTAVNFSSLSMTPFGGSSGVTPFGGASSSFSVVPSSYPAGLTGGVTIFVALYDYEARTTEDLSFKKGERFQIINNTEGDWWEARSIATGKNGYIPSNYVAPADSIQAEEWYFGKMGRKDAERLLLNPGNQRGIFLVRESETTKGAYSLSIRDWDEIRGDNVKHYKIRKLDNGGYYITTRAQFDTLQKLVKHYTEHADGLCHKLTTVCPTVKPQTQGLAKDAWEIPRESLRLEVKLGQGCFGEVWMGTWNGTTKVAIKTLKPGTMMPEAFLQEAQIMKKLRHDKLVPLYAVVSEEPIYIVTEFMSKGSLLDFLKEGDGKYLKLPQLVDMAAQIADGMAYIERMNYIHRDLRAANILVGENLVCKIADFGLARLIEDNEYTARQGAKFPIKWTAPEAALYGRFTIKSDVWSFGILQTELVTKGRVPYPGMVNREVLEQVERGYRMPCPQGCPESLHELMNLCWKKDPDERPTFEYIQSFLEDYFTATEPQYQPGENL
How it was run: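 ADP-Glo luminescence reports ADP formed by 4 nM Yes1 phosphorylating poly(E4Y) (0.3 mg/mL) with 0.1 mM ATP for 60 min at room temperature, following 20 min compound preincubation; normalised between DMSO wells with and without enzyme.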

[2] = qHTS for small molecule inhibitors of Yes1 kinase: Counter Assay (AID 686950); details: series mostly up to 76.9 µM;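 further: no kinase present so only ADP-Glo detection of a fixed ADP amount is tested; luminescence from ADP-Glo reporting ADP in a fixed ATP and ADP mixture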
How it was run: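 No kinase present; 0.08 mM ATP + 0.02 mM ADP in 50 mM Tris pH 7.5, 10 mM MgCl2, 150 mM NaCl, 1 mM DTT; 20 min compound preincubation, 60 min RT, ADP-Glo luminescence, normalized to ATP/ADP (max) and ATP-only (min).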

Compound	Potency [1]	outcome [2]
COc1cc(N2CCN(C(C)C)CC2)ccc1Nc1nc(Nc2cccc(F)c2C(=O)O)c2cc[nH]c2n1	inactive	inactive
CCn1c(-c2nonc2N)nc2cnc(Oc3cccc(NC(=O)c4ccc(N(C)C)cc4)c3)cc21	inactive	inactive
COc1cc(C=NNc2ncnc3c2cnn3C(C)C)ccc1O	184 nM (active)	inactive
NS(=O)(=O)c1cccc(-c2ccc3c(NC(=O)C4CC4)n[nH]c3c2)c1	4120 nM (active)	inactive
Nc1nccc(-c2c(-c3ccc(F)cc3)ncn2CCCN2CCOCC2)n1	9230 nM (active)	inactive
CCn1c(-c2nonc2N)nc2cncc(C(=O)N3CCNCC3)c21	1460 nM (active)	inactive
COc1cc(Nc2ncc3c(C)nc(-c4cccc(C(F)(F)F)c4)n3n2)cc(OC)c1OC	582 nM (active)	inactive
NCc1ccc(-n2c(-c3nonc3N)nc3cnccc32)cc1	inactive	inactive
COc1cc(Nc2nccc(-c3cnn4ncccc34)n2)cc(OC)c1	519 nM (active)	inactive
CCN(CC)Cc1ccc(Nc2nccc(-c3cnn4ncccc34)n2)cc1	7330 nM (active)	inactive
COc1cc2c(cc1Nc1nc(Nc3cccc(F)c3C(N)=O)c3cc[nH]c3n1)N(C(=O)CN1CCN(C(C)C)CC1)CC2	inactive	inactive
COc1ccc(-c2coc3ncnc(N)c23)cc1	11600 nM (active)	inactive
CS(=O)(=O)CCNCc1coc(-c2ccc3ncnc(Nc4ccc(OCc5ccccc5)cc4)c3c2)c1	1840 nM (active)	inactive
O=S1CCN(Cc2ccc(-c3ccc4ncnc(Nc5ccc(OCc6ccccc6)c(F)c5)c4c3)o2)CC1	463 nM (active)	inactive
CC1=C(C(=O)Nc2ccc3[nH]ncc3c2)C(c2ccc3ccccc3c2)CC(=O)N1 (configuration not stated)	582 nM (active)	inactive
CCn1c(-c2nonc2N)nc2c(C#CC(C)(C)O)nc(OC(CN)c3ccccc3)cc21 (configuration not stated)	654 nM (active)	inactive
Cc1cc(-c2ccco2)cc(C)c1C=Cc1cncc(-c2nn[nH]n2)c1	1040 nM (active)	inactive
CCn1c(-c2nonc2N)nc2ccncc21	inactive	inactive
COc1ccc2ncnc(Nc3ccc(OCc4ccccc4)cc3)c2c1	733 nM (active)	inactive
CN(c1ccc(NC(=O)Nc2c(Cl)cccc2Cl)cc1)c1ccnc(Nc2cccc(CS(C)(=O)=O)c2)n1	1460 nM (active)	inactive
COc1cccc(-n2ncc3c(NN=Cc4ccc(C(=O)NCCN(C)C)cc4)ncnc32)c1	20.7 nM (active)	inactive
Clc1ccc(-c2nn3ncccc3c2-c2ccnc(Nc3ccccc3)n2)cc1	292 nM (active)	inactive
CCn1c(-c2nonc2N)nc2c(C#CC(C)(C)O)ncc(OC3CCNCC3)c21	26000 nM (active)	inactive
CS(=O)(=O)CCNCc1ccc(-c2ccc3ncnc(Nc4ccc(OCc5cccc(F)c5)c(C(F)(F)F)c4)c3c2)o1	inactive	inactive
NC(=O)c1ccc2c(-c3ccnc(NCCCO)n3)c(-c3ccc(F)cc3)nn2c1	6540 nM (active)	inactive
c1ccc(COc2ccc(Nc3ncnc4ccc(-c5ccco5)cc34)cc2)cc1	3680 nM (active)	inactive
